Results taken from PubChem BioAssay AID894 (National Center for Advancing Translational Sciences (NCATS), 2007).
Screen size: about 150,000 compounds; about 6,500 (4.3%) were called active. Not shown: some 12% with an inconclusive outcome. For the sample, actives were picked, then their nearest neighbours and some compounds at random. Unmarked numbers belong to inactive results. Calls follow the shape of the dose curve; as a rule, active = well fitted inhibition curve with a large enough effect (not every such curve was filed as active); inconclusive = small, poorly fitted or top-dose-only effect, or another doubt; inactive = no such curve, though single readings can be large or run the other way.

Molecular target: 15-hydroxyprostaglandin dehydrogenase [NAD(+)] (Homo sapiens) (UniProt P15428)
Experiment: qHTS Assay for Inhibitors of HPGD (15-Hydroxyprostaglandin Dehydrogenase)
Conditions: purified HPGD, NADH fluorescence kinetic, PGE2 substrate; activity change, negative = inhibition: stronger effect = lower value
Procedure, shortened: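 NADH formation kinetics: reaction with 30 uM PGE2 and 1 mM NAD+ (final), 20 nM enzyme, Tris-HCl pH 8 with Tween 20, after 15 min compound preincubation at room temperature. Fluorescence change, last versus first of five reads.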
% is scaled to controls: 0 for no effect and ±100 for the full control effect; potency is read from the fitted curve at half-maximal effect.

Sequence of 15-hydroxyprostaglandin dehydrogenase [NAD(+)] (Homo sapiens) (P15428 whole entry, looked up): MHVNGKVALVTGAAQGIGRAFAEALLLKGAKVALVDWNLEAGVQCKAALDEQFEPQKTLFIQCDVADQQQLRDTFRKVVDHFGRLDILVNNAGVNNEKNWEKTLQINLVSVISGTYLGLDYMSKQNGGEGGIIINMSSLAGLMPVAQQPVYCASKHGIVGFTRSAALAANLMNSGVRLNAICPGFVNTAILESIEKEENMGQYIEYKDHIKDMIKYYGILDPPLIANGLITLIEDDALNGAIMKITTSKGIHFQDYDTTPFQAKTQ

Row | SMILES | activity change, negative = inhibition | Potency
1 | COc1ccc(C(=O)CSc2nnc(NC(=O)C3CC(=O)N(c4cccc(OC)c4)C3)s2)cc1 (stereo not given) | -4.45% | 
2 | Cc1c(Cl)cccc1NC(=O)Nc1ccc(C(=O)N2CCCC2)cc1 |  | 14.1 µM (active)
3 | Cc1ccc(N(Cc2cc3ccccc3[nH]c2=O)C(=O)c2cccs2)cc1 | -11% | 
4 | CCC1CCCCN1C(=S)Nc1ccc(C(C)=O)cc1 (stereo not given) | -21.2% | 
5 | Cc1cc(C(F)(F)F)n2ncc(-c3ccccc3)c2n1 | -0.556% | 
6 | CC(C)CNC(=O)COC(=O)/C=C/c1ccccc1[N+](=O)[O-] |  | 28.2 µM (active)
7 | O=C(c1cc(-c2ccccc2O)on1)N1CCCC1 | -29.8% | 
8 | COCC(C)NC(=O)c1ccc(Cl)c(Cl)c1 (stereo not given) | -23% | 
9 | O=C(Nc1nnc(SCc2ccccc2)s1)c1ccco1 | -28% | 
10 | Cc1ccc(C(=O)N2CCCCCC2)cc1Br |  | 5.01 µM (active)
11 | CCOC(=O)c1c(C)[nH]c(C(=O)COc2ccc3c(c2)OCO3)c1C | -6.28% | 
12 | CCOc1ccc(NC(=O)c2ccc(CSc3nnnn3C)cc2)cc1 | -4.67% | 
13 | Cc1ccccc1-n1nc(C)c2cc(C(=O)NC3CC3)sc21 |  | 22.4 µM (active)
14 | C=C(C)C(=O)c1ccc(F)cc1 | -9.12% | 
15 | CCNc1nc(NC(C)C)nc(N2CC(=O)N(CC(=O)OCC)C2=N)n1 | -1.19% | 
16 | O=C1NC(c2ccccc2)=NC1(Nc1ccccn1)C(F)(F)F (stereo not given) | -0.712% | 
17 | CCN1C(=O)N[C@@H](CCc2ccccc2)C(C(=O)OC)=C1C | -3.92% | 
18 | CC(=O)Nc1ccc(NC(=O)C(C)OC(=O)c2ccccc2C(=O)c2ccc(Cl)c([N+](=O)[O-])c2)cc1 (stereo not given) | -2.62% | 
19 | O=C1C=C(c2ccc(Cl)cc2)C(=O)N1Nc1ccccc1 |  | 22.4 µM (active)
20 | CCCCC1S/C(=N/N=C/c2cccs2)NC1=O (stereo not given) | -7.59% | 
21 | CCCCNC(=O)C(=O)c1ccccc1NC(C)=O | -11.5% | 
22 | CCOc1ccc2cc(C#N)c(SCC(=O)OC)nc2c1 | -15% | 
23 | COc1ccc(Br)cc1C(=O)Nc1cccc(C)c1C | -28.1% | 
24 | Cc1ccc(S(=O)(=O)N2CCOCC2)cc1C(=O)NC(=S)N(Cc1ccccc1)C(C)C | -17.6% | 

Row | SMILES | activity change, negative = inhibition | Potency
25 | c1ccc(CSc2nnc(-c3ccco3)n2Cc2ccccc2)cc1 | -25.4% | 
26 | CCOc1ccccc1N1CCN(C(=S)Nc2ccc(S(N)(=O)=O)cc2)CC1 | -4.15% | 
27 | Cc1cc(F)ccc1S(=O)(=O)Nc1ncnc2scc(-c3ccc(F)cc3)c12 | -6.93% | 
28 | Cc1ccc(NN=Nc2nc3c([nH]2)c(=O)n(C)c(=O)n3C)cc1 |  | 22.4 µM (active)
29 | COc1ccc(Nc2cc(C)nc(-n3nc(C)cc3C)n2)cc1 | -0.842% | 
30 | O=C(Cc1ccccc1)NCc1ccc(F)cc1 | -22.4% | 
31 | CCC(C)NC(=O)c1ccccc1NC(=O)c1ccccc1N(C)S(C)(=O)=O (stereo not given) | 1.34% | 
32 | COCCCNC(=O)c1ccc2c(c1)ncn2-c1ccccc1OC |  | 11.2 µM (active)
33 | CCOc1ccc2nc(C(=O)N3CCCC(C)C3)sc2c1 (stereo not given) |  | 7.94 µM (active)
34 | CSc1nc(-c2ccco2)nn1C(=O)CCc1ccccc1 | -14% | 
35 | CCN1C(=O)/C(=C2/Sc3ccccc3N2CCCS(=O)(=O)O)SC1=S |  | 20 µM (active)
36 | CC(Sc1cccc[n+]1[O-])C(=O)Nc1cccc(S(=O)(=O)N2CCOCC2)c1 (stereo not given) | -20.6% | 
37 | COc1cc(C(=O)Nc2nccs2)cc(OC)c1OC | -15.1% | 
38 | Cc1nnc(SCC(=O)NC2CCCC2)s1 |  | 28.2 µM (active)
39 | CSCc1ccc(C(=O)Nc2cc(C)cc(C)c2)cc1 | -12.7% | 
40 | CC(=O)Nc1cc(C(=O)O)ccc1S(=O)(=O)c1ccc(Cl)cc1 | -9.11% | 
41 | CC1CCN(C(=O)c2ccc(CSc3ccc(Cl)cc3)cc2)CC1 |  | 0.891 µM (active)
42 | CCCc1nnc(NC(=O)c2cccs2)s1 | -3.96% | 
43 | COc1ccc(S(=O)(=O)Nc2ccc3oc(C)c(C(C)=O)c3c2)cc1 | -11.3% | 
44 | CC(C)c1ccc(N2CCN(C(=O)c3ccccc3NC(=O)/C=C(\C(=O)O)c3ccccc3)CC2)cc1 |  | 35.5 µM (active)
45 | Cc1nc2ccccc2cc1C(=O)N/N=C/c1ccc([N+](=O)[O-])cc1 | -5.88% | 
46 | O=C(CCc1nc2ccccc2c(=O)[nH]1)OCC(=O)c1cccc(Cl)c1 | -9.26% | 
47 | CC(C)Oc1ccc(CCc2n[nH]c(=S)n2Cc2ccccc2)cc1 |  | 10 µM (active)
48 | Cc1ccc2[nH]cc(CCCN3C(=O)c4ccccc4C3=O)c2c1 | -4.52% | 

Row | SMILES | activity change, negative = inhibition | Potency
49 | COc1cccc(/C=N/Nc2ncc(C(F)(F)F)cc2Cl)c1O | -13.5% | 
50 | O=C(Cn1[nH]c(=O)c2ccccc2c1=O)Nc1cccc(-c2nnc3n2CCCCC3)c1 |  | 14.1 µM (active)
51 | COc1nc(N(C)C)nc(N2CC(=O)N(CCNS(=O)(=O)c3ccc(C)cc3)C2=N)n1 | -10.5% | 
52 | Cc1ccc(/C=C/C(=O)Nc2cc(S(=O)(=O)N3CCCCCC3)ccc2OCC(F)(F)F)o1 | -24.4% | 
53 | COc1ccc(C(CCN(Cc2ccc(OC)c(OC)c2)C(=O)CCl)c2ccccc2)cc1 (stereo not given) |  | 10 µM (active)
54 | O=C(CSc1nc(-c2ccccc2)cs1)Nc1cccc([N+](=O)[O-])c1 | -24.6% | 
55 | CCS(=O)(=O)Nc1ccc(C2=NN(S(=O)(=O)c3ccc(F)cc3)C(c3ccco3)C2)cc1 (stereo not given) |  | 12.6 µM (active)
56 | NC(=O)C1CCN(C(=O)c2ccc(-c3ccccc3)cc2)CC1 | -4.39% | 
57 | COc1ccc(Cn2c(-c3ccc(Cl)cc3)c[n+]3ccccc23)cc1 | 1.07% | 
58 | COc1ccc2c(c1)O[C@@H](c1ccc3c(c1)OCO3)[C@H](OC(=O)NCc1ccco1)C2=O | -11.6% | 
59 | Fc1cc(F)c2nc(N3CCOCC3)sc2c1 | -12.5% | 
60 | COc1ccc(C)cc1NC(=O)C(Sc1ccccc1)c1ccccc1 (stereo not given) | -3.19% | 
61 | Cc1ccc(NC(=O)NC(=O)N(C2CCCCC2)S(=O)(=O)c2ccccc2)cc1 | -16% | 
62 | Cc1cccc(Nc2ccccc2C(=O)NCc2ccco2)c1C | -6.4% | 
63 | N#C/C(=C(\O)CCl)c1nnc2n1CCCCC2 | 1.76% | 
64 | COC(=O)c1sccc1NC(=O)COc1ccc(Cl)cc1 | -12% | 
65 | Cc1cccc(NC(=O)CSc2nnc(NC(=O)CN3CCOCC3)s2)c1 | -8.48% | 
66 | N#CC1=C(N)N(c2ccccc2)C2=C(C(=O)CCC2)C1c1ccccc1 (stereo not given) | -8.89% | 
67 | Cc1ccc(Cl)cc1N1CCN(C(=O)c2cccc3c(=O)c(C)c(-c4ccccc4)oc23)CC1 | 0.844% | 
68 | COc1ccc(-c2nc3c(c4c2C[C@H](c2ccccc2)OC4)CN(S(=O)(=O)c2c(C)noc2C)CC3)c(C)c1 | -1.95% | 
69 | Clc1ccccc1-c1cc(COc2ccc3ccccc3c2)no1 | -25.6% | 
70 | Oc1ccccc1/C=N/n1c(-c2cccs2)n[nH]c1=S |  | 2.51 µM (active)
71 | O=C(Nc1ccccc1Cc1ccccc1)c1ccc2c(c1)SC1=NS(=O)(=O)CCN12 | -2.73% | 
72 | COc1ccc(C(=O)NC2(C(F)(F)F)NC(=O)N(CCCc3ccccc3)C2=O)c(OC)c1OC (stereo not given) | -2.88% | 

Row | SMILES | activity change, negative = inhibition | Potency
73 | COc1ccc(C(=O)Nc2ccc3nc(N4CCCCC4)cc(C)c3c2)cc1OC | -27.2% | 
74 | Cc1ccc(N(CC(O)CN2CCCC2)S(=O)(=O)c2ccccc2)cc1 (stereo not given) | -2.29% | 
75 | O=C(CSc1nnc(Nc2ccccc2)s1)Nc1cccnc1Cl | -3.17% | 
76 | O=C(/C=C/c1ccc(F)cc1)Nc1cccc(S(=O)(=O)Nc2cccc(C(F)(F)F)c2)c1 | -7.72% | 
77 | O=[N+]([O-])c1ccc(N/N=C2/CCCCC2c2ccccn2)c([N+](=O)[O-])c1 (stereo not given) | -4.22% | 
78 | CCOc1ccc(/C=N/NC(=O)C(C)Sc2ccccn2)cc1OCC (stereo not given) | -18.1% | 
79 | COC(=O)C(NC(=O)c1ccc(OC)cc1)(Nc1ncc(S(=O)(=O)c2ccc([N+](=O)[O-])cc2)s1)C(F)(F)F (stereo not given) |  | 15.8 µM (active)
80 | Cc1ccccc1-c1ccc(Nc2ccc(C(=O)N3CCOCC3)cc2)nn1 |  | 22.4 µM (active)
81 | NS(=O)(=O)c1ccc(N=Cc2ccc(Br)s2)cc1 | -0.454% | 
82 | Cc1nn(-c2ccccc2)c(-n2cccc2)c1C(=O)O | -6.97% | 
83 | Cc1nc2ccccc2c2oc(C(=O)NCC3CCCO3)cc12 (stereo not given) | -26% | 
84 | Cc1cc(C)c(C#N)c(SCc2ccccc2C(=O)O)n1 | -15% | 
85 | O=C(Nc1ccn(Cc2ccc(F)cc2)n1)c1ccncc1 | 1.11% | 
86 | CCc1cccc(C)c1NC(=O)CSc1nnc(-c2ccco2)n1N | -10.6% | 
87 | Cc1ccc(NC(=O)CC2S/C(=N/N=C3\CCCc4ccccc43)NC2=O)cc1 (stereo not given) | -13.9% | 
88 | CSCCC(Nc1ccc(S(=O)(=O)N2CCOCC2)cc1[N+](=O)[O-])C(=O)OCC(=O)N(C(C)C)C(C)C (stereo not given) | -2.59% | 
89 | OC[C@H]1O[C@@H](n2cnc3c(N[C@H]4CC5CCC4C5)ncnc32)[C@H](O)[C@@H]1O (stereo not given in full) | -25% | 
90 | Cc1ccc(NC(=O)CCC(=O)N/N=C/c2ccco2)c(C)c1 | -2.23% | 
91 | CCN1C(=O)/C(=C\N2CCN(c3ccccc3)CC2)SC1=S | -18.6% | 
92 | Cc1ccc(NC(=O)O[C@@H]2C(=O)c3cc(Br)ccc3O[C@H]2c2ccc3c(c2)OCO3)cc1Br | -8.38% | 
93 | CC(C)(C)CC(C)(C)NCC(O)COCCOc1ccc(Br)cc1 (stereo not given) | -5.61% | 
94 | Cc1ccc(NN=C2C(=O)OC(C)(C)OC2=O)c(C)c1 | -9.59% | 
95 | O=c1nc2s/c(=C\c3ccco3)c(=O)n2nc1Cc1ccccc1 | -22.5% | 
